The values that follow come from PubChem BioAssay AID1645854 (Buhrlage Lab, Dana-Farber Cancer Institute and Novartis …, 2021).

Among all 47,000 compounds or so, about 140 (0.3%) were called active. Only a selection was taken, and actives are over-represented in it overall. Values without a mark were called inactive. Cut-off read from the data, not from the text of the source: active = inhibition above about 30%; inactive = the rest.

Chain of Ubiquitin carboxyl-terminal hydrolase 7 (Homo sapiens) (Q93009 whole entry, looked up): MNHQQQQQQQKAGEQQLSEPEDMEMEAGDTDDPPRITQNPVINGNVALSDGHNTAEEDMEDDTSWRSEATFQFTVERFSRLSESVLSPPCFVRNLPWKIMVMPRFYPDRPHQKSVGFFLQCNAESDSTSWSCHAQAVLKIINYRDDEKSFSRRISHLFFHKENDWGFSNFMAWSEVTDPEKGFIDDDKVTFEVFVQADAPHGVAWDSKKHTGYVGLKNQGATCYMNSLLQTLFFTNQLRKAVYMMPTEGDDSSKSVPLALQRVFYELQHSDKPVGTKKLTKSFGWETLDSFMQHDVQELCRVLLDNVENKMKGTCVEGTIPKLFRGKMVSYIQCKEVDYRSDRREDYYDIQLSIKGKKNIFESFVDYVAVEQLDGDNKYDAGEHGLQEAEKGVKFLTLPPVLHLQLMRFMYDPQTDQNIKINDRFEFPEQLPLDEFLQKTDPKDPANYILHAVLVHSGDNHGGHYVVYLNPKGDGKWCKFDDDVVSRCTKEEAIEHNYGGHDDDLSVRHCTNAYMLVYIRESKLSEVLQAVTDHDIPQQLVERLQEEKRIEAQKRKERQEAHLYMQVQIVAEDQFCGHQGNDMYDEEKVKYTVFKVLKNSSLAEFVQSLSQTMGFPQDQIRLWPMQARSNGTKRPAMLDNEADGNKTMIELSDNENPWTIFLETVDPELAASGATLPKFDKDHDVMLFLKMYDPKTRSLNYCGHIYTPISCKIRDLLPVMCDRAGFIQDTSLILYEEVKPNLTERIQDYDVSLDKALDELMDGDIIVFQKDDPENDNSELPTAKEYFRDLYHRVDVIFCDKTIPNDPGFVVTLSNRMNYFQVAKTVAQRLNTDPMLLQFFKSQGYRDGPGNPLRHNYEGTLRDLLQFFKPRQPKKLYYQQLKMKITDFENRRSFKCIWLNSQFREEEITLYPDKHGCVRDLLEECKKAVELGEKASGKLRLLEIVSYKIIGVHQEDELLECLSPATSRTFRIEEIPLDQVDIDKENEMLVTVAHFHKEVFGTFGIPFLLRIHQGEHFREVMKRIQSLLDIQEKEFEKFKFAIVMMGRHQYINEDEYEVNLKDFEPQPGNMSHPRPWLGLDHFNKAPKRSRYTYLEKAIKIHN

This test concerns the target Ubiquitin carboxyl-terminal hydrolase 7 (Homo sapiens) (UniProt Q93009). Briefly: inhibitors of human USP7 deubiquitinase (AID 1645854). The settings on record: purified USP7, Ub-rhodamine cleavage fluorescence; at 20 µM; stronger effect = higher value.
In the case of `CNS(=O)(=O)c1ccc(CNC(=O)c2cc(-c3ccc(C)cc3)no2)cc1`, the inhibition (as a rule, the change of the read-out against control, counted positive when it falls) was 4.58%.

Regarding `CCOc1ccc(NC(=O)Cn2c(=O)n(CCC(=O)N3CCc4ccccc4C3)c(=O)c3ccccc32)cc1`, the inhibition is 3.17%.

As for `O=C(Cc1ccccc1)Nc1ccc(-c2nc3cnccc3o2)c(O)c1`, the inhibition is 31.5% (active).

In the case of `Cc1ccc(NC(=O)N2CCN3CCCCC3C2)c(C)c1` (stereo not given), the inhibition was -0.822%.

For `COc1ccc(-c2nnc(-c3ccccc3)o2)cc1S(=O)(=O)N1CCc2ccccc2C1`, the inhibition is 8.25%.

In the case of `CC1(C2CCN(C(=O)NC3CCCCC3)CC2)NC(=O)NC1=O` (stereo not given), the inhibition was 2.45%.

In the case of `CC(/C=C/C(=O)NO)=C\C(C)C(=O)c1ccc(N(C)C)cc1` (stereo not given), the inhibition is -1.05%.

Turning to `Cc1cccc(CNC(=O)c2ccc3c(c2)NC(=O)C2CCC(=O)N32)c1` (stereo not given), the inhibition was 1.1%.

On to `Cc1cc(O)c2c(C)c(CC(=O)N3CCC[C@H]3C(=O)O)c(=O)oc2c1`, for which the inhibition is 0.928%.

Consider `COCCn1cnc2c1c(=O)n(CC(=O)Nc1c(C)cc(C)cc1C)c(=O)n2Cc1ccccc1`, for which the inhibition was 0.0199%.

Regarding `O=C(NCc1ccncc1)c1nc(-c2ccc(N3CCCCC3)nc2)no1`, the inhibition was -95.1%.

Take `CCc1cc(C(=O)NC2CC(C)(C)Cc3nc(N4CCCC4)ncc32)no1` (stereo not given): the inhibition is -17.3%.

With `CN(C)CCNC(=O)c1ccc2ccc(N(C)CC3CC3)n2c1`, the inhibition was -3.23%.

On to `Fc1ccc(-c2nn(-c3cccc(F)c3)c3c2cnc2cc4c(cc23)OCO4)cc1`, for which the inhibition was 8.85%.

Take `O=C(COc1cccc2ccc(N3CCC(Cc4ccccc4)CC3)nc12)Nc1cccc(F)c1`: the inhibition is 5.1%.

On to `Cc1ccccc1COC(=O)C1CCN(C2=NS(=O)(=O)c3ccccc32)CC1`, for which the inhibition is -0.994%.

For the molecule `Cc1ccc(C(=O)N2CC(=O)N(Cc3ccc(Cl)cc3)CC(O)C2)cc1` (stereo not given), the inhibition is -42.1%.

Regarding `O=C(CN1C(=O)[C@@H]2CCCN2c2ncccc21)NCc1ccccc1F`, the inhibition was -0.124%.

Take `CN(C(=O)COc1ncnc2c1cnn2-c1ccccc1)C1CCCCC1`: the inhibition was 1.52%.

For `O=C(CN1CCCCC1)N[C@@H]1C[C@H]2Oc3ccccc3N[C@H]2[C@@H]1O`, the inhibition is 3.93%.

On to `COc1ccc(C(=O)Nc2ccccc2N2CCOCC2)cc1S(=O)(=O)N(C)Cc1ccccc1`, for which the inhibition was 2.61%.

Regarding `Cn1nc(C(=O)N2CCOCC2)c2c1CN(Cc1cccnc1)CC2`, the inhibition is -1.02%.

Take `COc1cccc(CN2CCCC2c2noc(C3CC3)n2)c1` (stereo not given): the inhibition was 0.378%.

For `CN(Cc1ccccc1)Cc1cn[nH]c1-c1ccc(Cl)cc1`, the inhibition was -24%.

Regarding `CC(C)[C@H](Cn1nnc2ccccc21)NC(=O)c1ccc2c(c1)CCN2S(C)(=O)=O`, the inhibition was -1.02%.

In the case of `O=C(CCc1ccccc1)N1C[C@@H]2OCC(=O)N(C3CCOCC3)[C@H]2C1`, the inhibition was 10.2%.

Take `Cc1ccccc1NC(=O)N1CCC(CC(=O)N2CCCCC2)CC1`: the inhibition was 5.39%.

For the molecule `Cc1nc2nc(NCc3ccccc3)[nH]n2c(=O)c1CCC(=O)N1CCCCC1C` (stereo not given), the inhibition was 2.27%.

For the molecule `COC1=C(OC)C(=O)C(C)=C(C)C1=O`, the inhibition was 3.62%.

In the case of `Cc1csc2nc(COc3ccccc3NC(=O)c3ccccc3)cc(=O)n12`, the inhibition is -2.52%.

As for `CCc1ccc(C(=O)COc2ncnc3scc(-c4ccccc4)c23)cc1`, the inhibition was 4.6%.

As to `c1cnc(N2CCC3(CCN(Cc4ccc5c(c4)OCO5)CC3)C2)nc1`, the inhibition was 6.59%.

Regarding `CCS(=O)(=O)N1CCC(c2nc(C)c(-c3ccnc(C)n3)s2)CC1`, the inhibition was 3.86%.

Turning to `CC(C)Cc1cc(-c2nn3c(-c4ccccc4Cl)nnc3s2)n[nH]1`, the inhibition was 7.86%.

For `O=C(CCc1nc(-c2cccnc2)no1)Nc1cc(Cl)ccc1O`, the inhibition was -16.2%.

For `C=C1CCC2[C@](C)(CCC[C@]2(C)C(=O)OC)[C@H]1CCc1ccoc1C[N+](C)(C)Cc1ccccc1` (stereo not given in full), the inhibition is 19.4%.

As for `CC1=NOC(CNS(=O)(=O)c2cc(C)ccc2C)C1` (stereo not given), the inhibition is -0.759%.

With `CC1CCc2nc3ccccc3c(C(=O)OCC(=O)Nc3ccc4ccccc4c3)c2C1` (stereo not given), the inhibition is -6.5%.

On to `O=C(Nc1ccc(F)cc1)c1ccc(CN2CCOCC2)cc1`, for which the inhibition is 3.54%.

For the molecule `CC1(C)C(=O)Nc2ccc(S(=O)(=O)NCc3ccc(F)cc3)cc21`, the inhibition is 1.68%.

Consider `CC(C)C(=O)N[C@@H](CO)[C@H](O)c1ccc([N+](=O)[O-])cc1`, for which the inhibition was 0.416%.

Consider `COc1ccc(-c2nnc(SCC(=O)c3cc(C)ccc3C)o2)cc1OC`, for which the inhibition is 9.96%.

For `C=C1CCC2[C@](C)(CCC[C@]2(C)C(=O)OC)[C@H]1CCc1ccoc1/C=C/C(=O)O` (stereo not given in full), the inhibition was 37.2% (active).

As for `Cc1c(S(=O)(=O)N2CCCC2)cc(C(=O)Nc2ccccc2F)n1C`, the inhibition was 1.4%.

As to `O=C(COc1ccccc1-c1nnc(-c2ccccc2)o1)Nc1cc(F)ccc1F`, the inhibition was 5.06%.

In the case of `Cc1nnc(C(=O)Nc2ccc(C(=O)NCc3ccccc3C)cc2)s1`, the inhibition is 6.22%.

For `O=C(Nc1ccc2c(c1)CCC2)N1CC2CN(S(=O)(=O)c3ccccc3)CC(C1)O2`, the inhibition is -2.8%.

Regarding `CC(C)CCNC(=O)C(=O)c1cn(CC(=O)N2CCCC2)c2ccccc12`, the inhibition was -9.94%.

`CC(=O)NC(Cc1ccccc1F)C(=O)NC1CCN(C(=O)C2CC2)CC1` (stereo not given): the inhibition is 1.1%.

Turning to `O=C(Nc1nc(-c2ccc3c(c2)CCN3C(=O)c2ccccc2F)cs1)c1cccnc1`, the inhibition was 26.5%.

In the case of `Cc1nn(Cc2ccccc2)c(C)c1C(=O)NS(=O)(=O)c1ccccc1Cl`, the inhibition is 1.27%.

In the case of `COc1ccccc1NS(=O)(=O)c1ccc2c(c1)C(=O)N(C)c1ncccc1O2`, the inhibition is 2.84%.

Take `COC(=O)c1ccccc1NC(=O)c1nc(-c2ccccc2)oc1C`: the inhibition is -0.0638%.

Turning to `CC1CCC(NC(=O)C2(C)Cc3ccccc3C(=O)N2Cc2ccccc2)CC1` (stereo not given), the inhibition was -18.1%.

Turning to `NC(=O)c1c(NC(=O)c2ccccc2Oc2ccccc2)sc2c1CCN(Cc1ccccc1)C2`, the inhibition is -143%.

For `CCCNC(=O)c1nc2c(o1)CN(CC1CC1)C2`, the inhibition was 0.464%.

As to `O=C(c1nc(-c2ccc3cc[nH]c3c2)no1)N1CCN(c2nsc3ccccc23)CC1`, the inhibition is 2.44%.

For the molecule `CCc1cnc(N2CCC3(CCN(C(=O)c4cccnc4)C3)CC2)nc1`, the inhibition is 1.31%.

For the molecule `CCC(=O)NC(=NCCc1c[nH]c2ccc(Cl)cc12)Nc1nc(C)cc(C)n1`, the inhibition was 6.43%.

On to `Cc1cccc(NC(=O)CCc2nnc3ccc(NCc4ccc5c(c4)OCO5)nn23)n1`, for which the inhibition was -2.6%.

Consider `CCN(c1ccccc1)S(=O)(=O)c1ccc2c(c1)OC(C)CN2C(C)=O` (stereo not given), for which the inhibition was -10.2%.

`O=C(O)COc1cc(O)c2c(=O)cc(-c3ccccc3)oc2c1`: the inhibition is -6.31%.

For the molecule `CSc1cccc(NC(=O)CCn2c(=O)c3cccn3c3ccccc32)c1`, the inhibition was 5.36%.

As to `Cc1cnc(C(=O)N2CC[C@@H]3[C@H]2CCCC(=O)N3Cc2ccccc2C(F)(F)F)cn1`, the inhibition is -3.69%.

For the molecule `CCCc1cc(=O)oc2cc(OCC(=O)NCc3ccc(OC)cc3)ccc12`, the inhibition is 1.51%.

As for `CCCCCCSc1ncnc2c1sc1nc(-c3ccccc3)c3c(c12)CC(C)(C)OC3`, the inhibition was 1.19%.

Consider `Cc1ccccc1CNC(=O)CCc1nc2ccccc2c(=O)n1C`, for which the inhibition is -6.78%.

Turning to `CC(C)Cc1nnc(NC(=O)c2cc(=O)[nH]c3ccccc23)s1`, the inhibition is -0.0201%.

Consider `C=C1CCC2[C@](C)(CCC[C@]2(C)C(=O)OC)[C@H]1CCc1ccoc1CNCC(=O)O` (stereo not given in full), for which the inhibition is 1.95%.

As to `Cc1cc(O)c(=O)cc2c1C[C@H]1CC(C)(C)/C=C/C[C@@]3(C)Oc4cc(=O)c(O)cc(C)c4C[C@@H]3C[C@H](O)[C@]1(C)O2`, the inhibition is 32.8% (active).

Turning to `CCCn1nccc1C(=O)NC[C@H]1C[C@@]2(C)[C@@H](O)CCCC[C@H]2N1C(C)=O`, the inhibition is 4.78%.

For `COc1ccccc1CNc1ccc2c(cc1=O)[C@@H](NC(C)=O)CCc1cc(OC)c(OC)c(OC)c1-2`, the inhibition is -13.3%.

Turning to `CN1C(=O)C2CCCCN2c2ccc(C(=O)NC3CCCC3)cc21` (stereo not given), the inhibition was -1.37%.

Regarding `Cn1c(SCc2ccc(Cl)cc2)nnc1-c1ccc2c(c1)OCCO2`, the inhibition was -49.5%.

With `CCc1ccccc1NC(=O)COc1nsnc1N1CCOCC1`, the inhibition is -0.647%.

`Cc1nc2ccccc2c(=O)n1-c1ccc(F)c(NC(=O)c2ccccc2[N+](=O)[O-])c1`: the inhibition is 3.02%.

In the case of `O=C(C1CCC1)N1CCCC(c2nc(N3CCOCC3)ncc2-c2cccnc2)C1` (stereo not given), the inhibition is 1.73%.

On to `O=C(CC1(O)C(=O)N(CCc2ccccc2)c2ccc(Cl)cc21)c1ccc2c(c1)OCCO2` (stereo not given), for which the inhibition is 5.91%.

In the case of `O=C(C1CCN(c2cnc3nccnc3c2)CC1)N1CCN(C2CCCCC2)CC1`, the inhibition is -29.4%.

In the case of `Cc1c(-c2nn3c(-c4ccco4)nnc3s2)cccc1[N+](=O)[O-]`, the inhibition is 35% (active).

`O=C(Nc1cc(C(F)(F)F)ccc1-n1cnc2ccccc21)c1ccc(S(=O)(=O)N2CCCCC2)cc1`: the inhibition is 12.8%.

Regarding `COc1ccc(OC)c(-c2cc(C(=O)N3C[C@@H]4C[C@@]5(C)[C@H](CCC[C@@H]35)N4)[nH]n2)c1`, the inhibition is 1.2%.

For the molecule `COc1cc2c(cc1OC)-c1cc(NCc3ccccc3)nc(=O)n1CC2`, the inhibition is -10.1%.

Consider `COc1cc(C(=O)N[C@@H]2C(=O)Nc3c(c(C)nn3C)[C@H]2c2cccc(Cl)c2)cc(OC)c1OC`, for which the inhibition was -9.37%.

Regarding `CCS(=O)(=O)c1cccc(C(=O)Nc2c(C(N)=O)oc3ccccc23)c1`, the inhibition was 1.8%.
